Active and inactive are the calls of the source.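 How the source made its calls: active means viability increase at or above a cutoff of the median across tested compounds plus 3 SD (cut at about 8.5% in these data, passing the limit was not always enough); inconclusive means some gains above the cutoff, reason not given; inactive means the rest.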

This assay is described as follows: doxorubicin toxicity protection in MRP-1 cells – H69AR cells, CellTiter-Glo, duplicate, MRP-1 activator project, pilot screen (AID 807).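 Further: compound pretreatment 18-22 h then 72 h combined with doxorubicin; 0% = doxorubicin alone and 100% = vehicle without doxorubicin.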 The note with it: H69AR viability with doxorubicin, CellTiter-Glo luminescence; at 10 µM; hits give high values. (In general: In ATP-based viability assays light output follows the ATP content of the culture.)
As for `CCOc1ccc(-n2c(Cc3cc(=O)[nH]c(=O)[nH]3)nnc2SCC(=O)NC2CCCC2)cc1`, the viability increase is -0.16% (inactive).

Turning to `Cc1cccc(CSc2nnc(-c3ccccn3)n2N)c1`, the viability increase was -2.01% (inactive).

As to `CC1(C)C(c2ccc(Cl)cc2)=[N+]([O-])C2(CCCC/C2=N\O)N1O` (centres undefined), the viability increase was 1.21% (inactive).

Consider `COc1ccc(OCc2nnc3n2N=C(c2ccc(OC)cc2)CS3)cc1`, for which the viability increase was -2.84% (inactive).

Consider `COc1ccc(-c2ccc(=O)n(CC(=O)N3CCN(c4ccccc4OC)CC3)n2)cc1`, for which the viability increase is 2.33% (inactive).

`CC(C)=CC1C(C(=O)Nc2ccc(Br)cn2)C1(C)C` (centres undefined): the viability increase is -0.01% (inactive).

Take `Cc1ccc(-n2c(C)cc(C(=O)OCC(=O)N(C)C3CCS(=O)(=O)C3)c2C)cc1` (centres undefined): the viability increase was -1.95% (inactive).

For `CC(C)Cc1ccc(C#N)c(SCC(N)=O)n1`, the viability increase is -2.54% (inactive).

As for `Cc1csc2nc(CNS(=O)(=O)N(C)C)cn12`, the viability increase is -3.46% (inactive).

As to `CN(C)c1ccc(NC(=O)c2cccc(N3C(=O)CCC3=O)c2)cc1`, the viability increase was 1.36% (inactive).

Turning to `Cn1c(Cn2c(=O)sc3ccccc32)nnc1SCc1cccnc1`, the viability increase was -1.44% (inactive).

On to `CCCn1c(=S)[nH]c2cc(C(=O)NCC3CCCO3)ccc2c1=O` (centres undefined), for which the viability increase is 0.21% (inactive).

Turning to `O=C(Nc1nnc(-c2ccc3c(c2)OCCO3)o1)c1ccc(Cc2ccccc2)cc1`, the viability increase was -4.05% (inactive).

Turning to `COc1ccccc1OCC(=O)NC1CCCCCC1`, the viability increase is -0.27% (inactive).

For the compound `COc1cccc(-n2c(=O)[nH]cc(C(=O)Nc3ccc(NC(C)=O)cc3)c2=O)c1`, the viability increase was 0.63% (inactive).

In the case of `CCCC1(C(=O)O)NC(c2ccccc2O)C2C(=O)N(c3cccc(Cl)c3)C(=O)C21` (centres undefined), the viability increase is 0.1% (inactive).

As to `CCCC(=O)NCCCCNC(=O)CCC`, the viability increase is -0.9% (inactive).

As to `CCc1ccccc1NC1c2ccccc2C(=O)N1Cc1ccco1` (centres undefined), the viability increase is -4.71% (inactive).

With `CC(C)C(NS(=O)(=O)c1ccc2c(c1)oc(=O)n2C)C(=O)N1CCN(c2ccccc2F)CC1` (centres undefined), the viability increase is -4.04% (inactive).

As for `CC1(C)NC(C)(C)c2nonc2/C1=N\O`, the viability increase was 0.39% (inactive).

On to `CC(C)NS(=O)(=O)c1ccc2c(c1)oc(=O)n2C`, for which the viability increase was -0.75% (inactive).

`CCn1c(SCC(=O)Nc2nnc(C)s2)nc2c(c1=O)SC(C)C2` (centres undefined): the viability increase is 1.14% (inactive).

Regarding `CCOc1ccccc1N1C(=O)CC(Nc2ccc(N3CCOCC3)cc2)C1=O` (centres undefined), the viability increase is -2.65% (inactive).

On to `COc1ccc(-n2nnc3c(=O)n(CC(=O)OCc4ccccc4)cnc32)cc1`, for which the viability increase was -1.76% (inactive).

Take `O=C(Cn1cc2c(n1)CCCC2)NCc1cccc(Cl)c1`: the viability increase was -0.45% (inactive).

As to `Cc1cc2cc(CNC(=O)Cc3cccs3)ccc2n1C`, the viability increase is -4.96% (inactive).

For the compound `c1ccc(-c2noc(CN3CCN(c4ccccc4)CC3)n2)cc1`, the viability increase was -2.27% (inactive).

Regarding `O=C(CC1Sc2ncnn2C1=O)Nc1ccc(Br)cc1` (centres undefined), the viability increase was -1.23% (inactive).

Turning to `COc1ccc(C2NC(=O)NC(O)(C(F)(F)F)C2C(=O)c2ccc(C)cc2)cc1` (centres undefined), the viability increase was -2.35% (inactive).

With `Cc1c(C(=O)Nc2ccc(F)cc2)oc2ccc(S(=O)(=O)N3CCCC3)cc12`, the viability increase is -2.04% (inactive).

For `O=C(Nn1nnnc1Nc1ccccc1)C12CC3CC(CC(C3)C1)C2`, the viability increase is -5.83% (inactive).

Regarding `Cn1c(=O)n(C)c2cc(CN3C(=O)OC(C)(C)C3(C)O)ccc21` (centres undefined), the viability increase is -1.11% (inactive).

Consider `CCOC(=O)N1CCC(NC(=O)CS(=O)(=O)Cc2nc(-c3ccc(C)cc3)oc2C)CC1`, for which the viability increase was 0.42% (inactive).

As to `COc1ccc(O)c(C(=O)c2cnn(C(=O)c3cc(C)oc3C)c2)c1`, the viability increase is -1.89% (inactive).

As to `Cn1nnnc1SCc1ccc(F)cc1`, the viability increase was -0.09% (inactive).

With `O=C(Nc1ccccc1Cl)N1CCN(c2ccc3nnc(-c4ccccc4)n3n2)CC1`, the viability increase is -4.19% (inactive).

For the compound `Cc1nc2sc(C(c3cccs3)N3CCN(Cc4ccccc4)CC3)c(O)n2n1` (centres undefined), the viability increase was -1.47% (inactive).

For the compound `COc1ccc(Cc2nnc(-c3cccc(C)c3)o2)cc1OC`, the viability increase is 1.15% (inactive).

As to `COc1ccc(NC(=O)CN(c2cc(C)cc(C)c2)S(=O)(=O)c2c(C)n[nH]c2C)cc1`, the viability increase was -2.97% (inactive).

For the origin of these results see PubChem BioAssay.
